Experimental data: ChEMBL document CHEMBL5724796, “Tm Shift (DSF) assay results for EUbOPEN Chemogenomics Library” (2024)
Several values for one entry are separate records, joined by “and”; a condition that tells them apart may be missing. Identical values can stand only once. Non-standard residues stand in square brackets, D forms with d. Residues, ends and D or L forms follow the SMILES beside them. *: point of attachment. Benzoyl(4-OPh) = O=C(c1ccc(Oc2ccccc2)cc1)*; Lys(Et2) = CCN(CC)CCCC[C@H](N)C(=O)O; d(aIle) = CC[C@H](C)[C@@H](N)C(=O)O; Gly(cPent) = N[C@H](C(=O)O)C1CCCC1; NH(propargyl) = C#CCN*

What was measured:
Settings in all cases: Compound concentration 20.0 uM
[1] = molecular target: Tyrosine-protein kinase ABL1 (Homo sapiens) (UniProt P00519)
[2] = molecular target: Bromodomain-containing protein 4 (Homo sapiens) (UniProt O60885)
[3] = molecular target: Cyclin-dependent kinase 2 (Homo sapiens) (UniProt P24941)
[4] = molecular target: Casein kinase I isoform delta (Homo sapiens) (UniProt P48730)
[5] = molecular target: Glycogen synthase kinase-3 beta (Homo sapiens) (UniProt P49841)
[6] = molecular target: Mitogen-activated protein kinase 1 (Homo sapiens) (UniProt P28482)
[7] = molecular target: T1, Aurora kinase A (Homo sapiens) (UniProt O14965)
T1 sequence (whole entry): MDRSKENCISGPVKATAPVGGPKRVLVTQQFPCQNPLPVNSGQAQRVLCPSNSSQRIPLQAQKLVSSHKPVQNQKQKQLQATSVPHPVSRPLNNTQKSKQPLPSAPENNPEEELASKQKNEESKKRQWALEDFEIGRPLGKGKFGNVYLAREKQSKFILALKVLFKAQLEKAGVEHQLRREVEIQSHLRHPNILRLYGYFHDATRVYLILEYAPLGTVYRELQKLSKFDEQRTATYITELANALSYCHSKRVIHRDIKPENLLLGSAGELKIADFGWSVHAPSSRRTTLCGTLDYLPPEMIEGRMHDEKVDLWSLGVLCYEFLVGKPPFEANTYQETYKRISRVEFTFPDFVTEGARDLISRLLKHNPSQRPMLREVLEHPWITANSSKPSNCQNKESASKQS

[8] = molecular target: T2, Transcription intermediary factor 1-alpha (Homo sapiens) (UniProt O15164)
T2 sequence (whole entry): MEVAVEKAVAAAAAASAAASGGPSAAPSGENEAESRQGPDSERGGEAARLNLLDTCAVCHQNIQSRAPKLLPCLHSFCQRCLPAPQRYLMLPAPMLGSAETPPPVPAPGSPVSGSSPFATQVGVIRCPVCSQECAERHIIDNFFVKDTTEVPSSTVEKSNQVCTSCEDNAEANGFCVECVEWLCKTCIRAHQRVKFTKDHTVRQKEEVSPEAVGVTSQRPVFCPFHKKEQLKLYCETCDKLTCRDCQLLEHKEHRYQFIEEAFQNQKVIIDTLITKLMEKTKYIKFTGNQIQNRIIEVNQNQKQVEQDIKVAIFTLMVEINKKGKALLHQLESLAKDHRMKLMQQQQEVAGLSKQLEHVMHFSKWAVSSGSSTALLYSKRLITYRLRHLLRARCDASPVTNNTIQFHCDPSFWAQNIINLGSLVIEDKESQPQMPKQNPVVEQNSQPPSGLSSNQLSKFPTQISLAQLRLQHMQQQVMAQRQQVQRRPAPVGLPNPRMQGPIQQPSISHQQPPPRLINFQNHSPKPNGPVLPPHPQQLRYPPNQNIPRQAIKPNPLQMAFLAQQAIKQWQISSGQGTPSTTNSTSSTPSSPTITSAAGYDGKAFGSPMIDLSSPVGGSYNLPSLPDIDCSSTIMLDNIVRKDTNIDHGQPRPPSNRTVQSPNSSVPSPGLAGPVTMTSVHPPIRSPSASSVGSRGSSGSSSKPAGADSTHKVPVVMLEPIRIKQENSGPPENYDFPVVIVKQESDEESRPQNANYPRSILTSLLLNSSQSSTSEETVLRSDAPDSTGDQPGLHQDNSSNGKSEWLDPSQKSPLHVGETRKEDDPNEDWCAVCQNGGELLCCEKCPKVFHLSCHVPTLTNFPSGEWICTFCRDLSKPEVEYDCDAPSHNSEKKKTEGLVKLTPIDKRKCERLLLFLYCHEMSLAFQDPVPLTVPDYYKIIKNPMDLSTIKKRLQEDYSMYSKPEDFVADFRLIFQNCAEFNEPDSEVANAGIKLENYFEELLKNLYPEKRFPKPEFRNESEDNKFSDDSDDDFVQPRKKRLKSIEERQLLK

Sequence of Glycogen synthase kinase-3 beta (Homo sapiens) (P49841 whole entry, looked up): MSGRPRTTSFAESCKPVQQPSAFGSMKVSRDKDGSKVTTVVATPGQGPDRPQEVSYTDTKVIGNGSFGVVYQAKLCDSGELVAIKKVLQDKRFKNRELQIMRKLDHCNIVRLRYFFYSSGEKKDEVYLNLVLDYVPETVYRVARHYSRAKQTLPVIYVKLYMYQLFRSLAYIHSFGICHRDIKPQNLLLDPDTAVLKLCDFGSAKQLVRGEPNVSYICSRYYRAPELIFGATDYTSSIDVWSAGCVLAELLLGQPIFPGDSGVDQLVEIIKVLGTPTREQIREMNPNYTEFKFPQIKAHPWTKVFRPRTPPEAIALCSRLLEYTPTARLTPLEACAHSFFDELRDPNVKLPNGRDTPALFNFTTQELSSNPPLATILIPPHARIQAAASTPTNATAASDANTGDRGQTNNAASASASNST
Sequence of Mitogen-activated protein kinase 1 (Homo sapiens) (P28482 whole entry): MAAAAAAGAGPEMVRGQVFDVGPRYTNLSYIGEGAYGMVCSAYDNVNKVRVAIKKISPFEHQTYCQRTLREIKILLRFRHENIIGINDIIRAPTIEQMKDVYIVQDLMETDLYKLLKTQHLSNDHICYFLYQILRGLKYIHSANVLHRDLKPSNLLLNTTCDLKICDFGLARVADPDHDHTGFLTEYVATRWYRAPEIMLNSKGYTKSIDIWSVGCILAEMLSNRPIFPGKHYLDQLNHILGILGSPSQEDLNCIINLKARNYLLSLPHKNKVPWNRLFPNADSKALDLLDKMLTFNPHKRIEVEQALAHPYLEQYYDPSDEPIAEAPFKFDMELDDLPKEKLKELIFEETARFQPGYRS
Sequence of Tyrosine-protein kinase ABL1 (Homo sapiens) (P00519 whole entry): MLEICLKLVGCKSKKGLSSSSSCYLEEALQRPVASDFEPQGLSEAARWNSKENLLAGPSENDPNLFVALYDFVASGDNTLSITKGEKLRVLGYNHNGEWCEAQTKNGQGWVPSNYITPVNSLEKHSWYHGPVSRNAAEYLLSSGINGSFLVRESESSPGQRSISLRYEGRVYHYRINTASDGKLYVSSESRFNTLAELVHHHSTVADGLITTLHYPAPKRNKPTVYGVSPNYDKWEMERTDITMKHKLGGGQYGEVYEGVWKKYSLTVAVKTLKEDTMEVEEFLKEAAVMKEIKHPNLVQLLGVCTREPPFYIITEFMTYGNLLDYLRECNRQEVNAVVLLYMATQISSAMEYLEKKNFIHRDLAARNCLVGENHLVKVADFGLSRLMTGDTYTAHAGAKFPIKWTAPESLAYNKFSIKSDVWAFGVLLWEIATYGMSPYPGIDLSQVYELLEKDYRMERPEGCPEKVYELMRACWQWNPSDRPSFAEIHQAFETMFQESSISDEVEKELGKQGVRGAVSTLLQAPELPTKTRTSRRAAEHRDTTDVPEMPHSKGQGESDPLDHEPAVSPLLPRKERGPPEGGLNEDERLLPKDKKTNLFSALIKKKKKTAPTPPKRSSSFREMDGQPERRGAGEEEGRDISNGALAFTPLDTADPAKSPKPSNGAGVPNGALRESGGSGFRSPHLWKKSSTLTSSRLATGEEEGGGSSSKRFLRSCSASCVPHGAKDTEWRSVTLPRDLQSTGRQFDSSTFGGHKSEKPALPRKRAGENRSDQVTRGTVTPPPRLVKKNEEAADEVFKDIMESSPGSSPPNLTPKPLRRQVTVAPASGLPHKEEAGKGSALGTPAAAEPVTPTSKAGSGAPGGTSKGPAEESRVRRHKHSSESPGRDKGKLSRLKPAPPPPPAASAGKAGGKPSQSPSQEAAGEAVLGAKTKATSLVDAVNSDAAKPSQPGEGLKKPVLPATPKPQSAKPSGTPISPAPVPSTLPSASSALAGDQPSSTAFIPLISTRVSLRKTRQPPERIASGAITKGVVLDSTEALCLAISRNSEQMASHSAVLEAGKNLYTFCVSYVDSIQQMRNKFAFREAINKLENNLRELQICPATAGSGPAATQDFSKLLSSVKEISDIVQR
Sequence of Casein kinase I isoform delta (Homo sapiens) (P48730 whole entry, looked up, canonical isoform): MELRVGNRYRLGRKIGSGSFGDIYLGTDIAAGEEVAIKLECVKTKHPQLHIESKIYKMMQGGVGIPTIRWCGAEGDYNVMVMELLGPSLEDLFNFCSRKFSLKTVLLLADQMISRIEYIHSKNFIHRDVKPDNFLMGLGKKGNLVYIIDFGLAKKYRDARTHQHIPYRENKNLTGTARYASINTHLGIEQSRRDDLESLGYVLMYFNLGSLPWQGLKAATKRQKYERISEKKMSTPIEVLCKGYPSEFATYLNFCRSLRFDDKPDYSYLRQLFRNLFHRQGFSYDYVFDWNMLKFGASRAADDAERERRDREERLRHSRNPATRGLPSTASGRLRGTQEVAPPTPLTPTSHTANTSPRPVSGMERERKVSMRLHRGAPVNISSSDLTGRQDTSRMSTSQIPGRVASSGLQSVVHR

Structure (SMILES)	ΔTm [1]	ΔTm [2]	ΔTm [3]	ΔTm [4]	ΔTm [5]	ΔTm [6]	ΔTm [7]	ΔTm [8]
C=CCO/N=C1\c2ccccc2-c2nc(C#N)c(C#N)nc21	0.13 °C	-2.12 °C	0.55 °C	-1.63 °C	0.17 °C	-0.02 °C	-2.47 °C	0.9 °C
CCCCCn1c(C)c(C(=O)c2cccc3ccccc23)c2ccccc21	0.2 °C	-0.88 °C	0.76 °C	0.04 °C	-0.36 °C	0.95 °C	-2.46 °C	0.22 °C
C#CCNC(=O)[C@H](CO)NC(=O)[C@H](CCCCN(CC)CC)NC(=O)[C@H](NC(=O)[C@@H](NC(=O)c1ccc(Oc2ccccc2)cc1)C1CCCC1)[C@@H](C)CC ({Benzoyl(4-OPh)}-[Gly(cPent)][d(aIle)][Lys(Et2)]S-{NH(propargyl)})	0.66 °C	-3.19 °C	-0.21 °C	0.55 °C	-0.46 °C	0.25 °C	0.59 °C	-3.76 °C
CN(Cc1cccc(-c2ccncc2)c1)C(=O)Oc1ccc(-c2ccc(C(N)=O)cc2)cc1	0.52 °C	0.54 °C	0.45 °C	-0.05 °C	0.86 °C	0.04 °C	-1.82 °C	0.18 °C
O=C(NCCCCc1ccccc1)n1c(=O)oc2cc(-c3ccc(F)cc3)ccc21	0.52 °C	-2.75 °C	0.86 °C	-0.19 °C	0.3 °C	0.07 °C	-1.29 °C	0.81 °C
CCO/N=C1\c2ccccc2-c2nc(C#N)c(C#N)nc21	0.39 °C and 0.29 °C	-1.18 °C and -1.1 °C	0.59 °C and 0.08 °C	-1.52 °C and -1.06 °C	0.4 °C and -0.71 °C	-0.11 °C and -0.98 °C	-2.42 °C and -1.91 °C	0.92 °C and 0.33 °C
O=C1C(P(=O)(O)O)CC(O)N1O (stereo not drawn)	0.12 °C	0.66 °C	-0.03 °C	-0.38 °C	-0.77 °C	0.16 °C	-2.18 °C	-0.46 °C
CS(=O)(=O)Nc1ccc(-c2coc3cc(OCc4cccc(C(=O)O)c4)ccc3c2=O)cc1	-0.03 °C	0.08 °C	0.07 °C	-0.49 °C	-0.46 °C	0.64 °C	-0.26 °C	0.89 °C
CNC(=O)c1cc(C(=O)NC2CC2)cn(Cc2ccccc2)c1=O	0.09 °C	-0.92 °C	0.1 °C	-0.13 °C	-0.62 °C	0.15 °C	-2.45 °C	0.41 °C
C(=C\c1ccccc1)/CN1CCN(CCOC(c2ccccc2)c2ccccc2)CC1	0.28 °C	-3.78 °C	-0.38 °C	-0.31 °C	-0.82 °C	0.07 °C	-2.65 °C	-2.32 °C
CCOC(=O)c1ccc(-c2ccc(OC(=O)N(C)Cc3cccc(-c4ccncc4)c3)cc2)cc1	1.38 °C	-2.49 °C	0.29 °C	-0.29 °C	-4.12 °C	0.21 °C	-1.65 °C	-0.65 °C
